{"source": "PubChem BioAssay (NCI)", "note": "Several values for one entry are separate records, joined by “and”; a condition that tells them apart may be missing. Equal entries are not always repeated. Compounds without any hit were thinned out: in the full panel of roughly 83,000, 20% have a hit.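 Values shown are percent growth following 48 h exposure of cells in 96-well plates to a single concentration of compound; below 10 was considered active.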 A number with no mark means an inactive call. Activity calls are given as the source filed them."}
{"test_system": "MDA-MB-468 breast", "experiment": "NCI-60 one-dose screen, 48 h (100 = growth as untreated, 0 = no growth, -100 = all killed)", "details": "10 µM unless noted"}
{"smiles": "Cc1cc(N2CCCC2)nc(N(CCCNc2ccnc3cc(Cl)ccc23)Cc2ccc3c(c2)OCO3)n1", "growth": "-47.4% (active)"}
{"smiles": "CCc1cc2c(cc1Cl)nc1c(=O)[nH]c(=O)nc-1n2CCOCC(C)C", "growth": "43.8%"}
{"smiles": "Oc1ccccc1/C=N\\NC(=S)N/N=C/c1ccccc1O", "growth": "32.2% and 11.3%"}
{"smiles": "CNc1ccccc1C(N)=O", "growth": "105%"}
{"smiles": "Nc1c(Cl)cc(N=Nc2ccccc2)cc1Cl", "growth": "-61.3% (active)"}
{"smiles": "COc1cc2nc(Cl)nc(NCCO)c2cc1OC", "growth": "99.2%"}
{"smiles": "COc1ccc(/C=C2\\CN(Cc3cn(CCCNc4ccnc5cc(Cl)ccc45)nn3)C/C(=C\\c3ccc(OC)c(OC)c3)C2=O)cc1OC", "growth": "-11.1% (active)"}
{"smiles": "CC(=O)OC1CC2C(C)(C)CCC[C@]2(C)C2=C1C(O)=C(C(C)C)C(=O)C2=O", "note": "(stereo not given in full)", "growth": "-49.5% (active)"}
{"smiles": "Oc1ccc(Cl)cc1Cc1cc(Cl)cc(Cl)c1O", "growth": "18.4%"}
{"smiles": "O=[N+]([O-])c1ccc(-c2ncc(-c3ccc(O)cc3O)[nH]2)cc1", "growth": "107%"}
{"smiles": "CCOC(=O)C#Cc1c(C(=O)OCC)nnn1Cc1ccc([N+](=O)[O-])cc1", "growth": "-19.6% (active)"}
{"smiles": "O=C(NCCNc1nccc(-c2c(-c3cccc(O)c3)nc3sccn23)n1)c1cc(N2CCOCC2)cc(C(F)(F)F)c1", "growth": "94.8%"}
{"smiles": "CCOC(=O)c1c(C)nn(CC(O)c2ccccc2)c1NC(=O)Nc1cccc(F)c1", "note": "(stereo not given)", "growth": "82.6%"}
{"smiles": "O=C(CNc1nc(-c2cccc([N+](=O)[O-])c2)cs1)Nc1cccc(Cl)c1", "growth": "98%"}
{"smiles": "C#Cc1nc(C2=C(C)C(O)/C(=N/O)C2)cs1", "note": "(stereo not given)", "growth": "74.5%"}
{"smiles": "C[n+]1c2ccccc2c(NC2CCNCC2)c2[nH]c3ccccc3c21", "growth": "-72.5% (active)"}
{"smiles": "O=C(O)C(Cc1ccccc1)N1C(=O)/C(=C/C(Cl)=C/c2ccc([N+](=O)[O-])cc2)SC1=S", "note": "(stereo not given)", "growth": "-12.8% (active)"}
{"smiles": "COc1cc(C(=O)c2cnc(-c3c[nH]c4cccc(C)c34)[nH]2)cc(OC)c1OC", "growth": "2% (active)"}
{"smiles": "NNC(=O)Nc1ccccc1", "growth": "104%"}
{"smiles": "Cc1ccc(C(NC(=O)c2ccccc2)c2ccc3cccnc3c2O)cc1", "note": "(stereo not given)", "growth": "-26.6% (active)"}
{"smiles": "O=C1C=CC(Nc2ccccc2[N+](=O)[O-])C1Nc1ccccc1[N+](=O)[O-]", "note": "(stereo not given)", "growth": "-97.4% (active)"}
{"smiles": "CCCCCCc1cc2cc(-c3nc4ccccc4[nH]3)c(=Nc3ccccc3C)oc2cc1O", "growth": "-5.99% (active)"}
{"smiles": "CC[C@@H](C(=O)[C@@H](C)[C@@H](O)[C@H](C)[C@@H]1O[C@@H]([C@@H](CC)C(=O)ONC(=O)c2ccccc2O)CC[C@@H]1C)C1O[C@]2(C=CC(=O)[C@]3(CC[C@@](C)([C@H]4CC[C@](O)(CC)[C@H](C)O4)O3)O2)[C@H](C)C[C@@H]1C", "note": "(stereo not given in full)", "growth": "16.4%"}
{"smiles": "O=C(O)c1cccc([N+](=O)[O-])c1O", "growth": "102%"}
{"smiles": "CCCCCCNC(=O)Nc1ccc2cc3ccc(NC(=O)NCCCCCC)cc3nc2c1", "growth": "18.6%"}
{"smiles": "Cc1cc(C(C)(C)C)cc(C)c1Br", "growth": "113%"}
{"smiles": "O=C(Nc1ccc(Cl)cc1)c1cc(NCc2cc(O)ccc2O)ccc1O", "growth": "81.2%"}
{"smiles": "COc1cc(C2C3=C(COC3=O)N(CCO)c3cc4c(cc32)CCC4)cc(OC)c1O", "note": "(stereo not given)", "growth": "-21.7% (active)"}
{"smiles": "Cc1cccc(Cc2cnc(NC(=O)c3ccc4nnsc4c3)s2)c1", "growth": "94.8%"}
{"smiles": "CNC(=O)c1c(NC(=O)c2cccc(C(F)(F)F)c2)sc2c1CCC(=O)C2", "growth": "-28% (active)"}
{"smiles": "COc1ccccc1CNCCCN1C(=O)c2ccc3c4c(ccc(c24)C1=O)C(=O)N(CCCN)C3=O", "growth": "-88.1% (active)"}
{"smiles": "Nc1nc2cc(O)ccc2n2cc3c(F)cccc3c12", "growth": "18.6%"}
{"smiles": "CSc1nn(-c2ccccc2)c2ncnc(Oc3ccccc3)c12", "growth": "88.6%"}
{"smiles": "O=C1[C@@H](OS(=O)(=O)CC(F)(F)F)[C@H](c2ccc(F)cn2)N1c1cc2c3ccccc3ccc2c2ccccc12", "growth": "89.4%"}
{"smiles": "CNC(=O)c1cc(-c2ccc(NC(=S)Nc3cc(C(F)(F)F)cc(C(F)(F)F)c3)cc2)nc2cccnc12", "growth": "-8.04% (active)"}
{"smiles": "O=C(NC(=S)Nc1ccc(-c2nc3ccccc3[nH]2)cc1)c1ccc2ccccc2c1", "growth": "13.6%"}
{"smiles": "CN(C)C(=O)Nc1nc2cc(Cl)c(Cl)cc2[nH]1", "growth": "-13.4% (active)"}
{"smiles": "Cc1cccnc1NC1OC(=O)c2ccccc21", "note": "(stereo not given)", "growth": "103%"}
{"smiles": "CCN1C(=O)/C(=c2\\sc3n(c2=O)C2C(NN=3)N(CC)C(=O)N2CC)c2ccccc21", "note": "(stereo not given)", "growth": "-13.5% (active)"}
{"smiles": "CCCN1CN2C(=O)N3CN(CCC)CN4C(=S)N(C1)C2C34", "note": "(stereo not given)", "growth": "107%"}
